Counter-ions that a name gives are not always drawn. About 50 (4%) of roughly 1,200 compounds showed activity. The sample holds actives, similar compounds and a random draw of the others, so the mix is not that of the screen. Values without a mark were called inactive. No stated cut-off is given here; in the data, all actives reach 1.3 or more but so do some inactives.

The results in this text go back to the supplement of paper PMC4683952.

The test system of the assay is Lgr5 (MarsCy1-Lgr5-EGFP, U2OS). In words: cell-surface Lgr5 expression (SCi1 fluorescence, background-subtracted) relative to WT DMSO (fold of DMSO control); higher = more Lgr5 at the plasma membrane, active = hit call of the paper. To be noted: U2OS MarsCy1-Lgr5-EGFP stable; treatment time: overnight; 16 µM; library: Johns Hopkins Clinical Compound Library.
Turning to `CCOc1ccc(NC(C)=O)cc1` [Phenacetin (acetophenetidin)], the “cell-surface Lgr5 expression” value was 1.24.

As for `CCOc1ccc(NC(=O)CC(C)O)cc1` (stereo not drawn) [Bucetin], the “cell-surface Lgr5 expression” value was 1.29.

Take `CCCCOc1ccc(CC(=O)NO)cc1` [Bufexamac]: the “cell-surface Lgr5 expression” value is 1.82 (active).

As to `Cc1c(C)c2c(c(C)c1O)CCC(C)(COc1ccc(CC3SC(=O)NC3=O)cc1)O2` (stereo not drawn) [Troglitazone], the “cell-surface Lgr5 expression” value was 1.09.

As to `Oc1cccc(O)c1O` [Pyrogallol], the “cell-surface Lgr5 expression” value was 1.15.

Regarding `CC(=O)OCC(=O)[C@@]1(O)CC[C@H]2[C@@H]3CCC4=CC(=O)CC[C@]4(C)[C@@]3(F)[C@@H](O)C[C@@]21C`, the “cell-surface Lgr5 expression” value is 1.35 (active).

For the molecule `CC1(C)O[C@@H]2C[C@H]3[C@@H]4CCC5=CC(=O)CC[C@]5(C)[C@@]4(F)[C@@H](O)C[C@]3(C)[C@]2(C(=O)CCl)O1` [Halcinonide], the “cell-surface Lgr5 expression” value was 1.71 (active).

Take `CC(=O)OCC(=O)[C@@]1(O)CC[C@H]2[C@@H]3CCC4=CC(=O)C=C[C@]4(C)[C@@]3(Cl)[C@@H](Cl)C[C@@]21C` [Dichlorisone acetate]: the “cell-surface Lgr5 expression” value is 1.55 (active).

As to `Nc1ccn([C@@H]2CS[C@H](CO)O2)c(=O)n1` [Lamivudine], the “cell-surface Lgr5 expression” value was 0.724.

On to `COc1cc2c(cc1OC)C(=O)C(CC1CCN(Cc3ccccc3)CC1)C2` (stereo not drawn) [Donepezil hydrochloride], for which the “cell-surface Lgr5 expression” value is 0.531.

Regarding `C[N+](C)(C)CCO.O=C([O-])CC(O)(CC(=O)O)C(=O)O` [Choline dihydrogen citrate], the “cell-surface Lgr5 expression” value was 0.803.

`CCOC(=O)[C@H](CCc1ccccc1)N[C@@H](C)C(=O)N1Cc2ccccc2C[C@H]1C(=O)O` [Quinapril]: the “cell-surface Lgr5 expression” value is 1.13.

On to `O=C([O-])[O-].[Li+].[Li+]` [Lithium carbonate], for which the “cell-surface Lgr5 expression” value was 0.278.

Regarding `N=C(N)NC(=N)NCCc1ccccc1` [Phenformin hydrochloride], the “cell-surface Lgr5 expression” value was 0.756.

With `O=S(=O)([O-])[O-].[Fe+2]` [Ferrous sulfate], the “cell-surface Lgr5 expression” value was 0.888.

Take `CCN(CC)CCOc1ccc2c(c1)C(=O)c1cc(OCCN(CC)CC)ccc1-2` [Tilorone dihydrochloride]: the “cell-surface Lgr5 expression” value was 1.62 (active).

For `CCCOc1ccc(C(=O)OCCN(CC)CC)cc1N` [Proparacaine], the “cell-surface Lgr5 expression” value is 1.22.

In the case of `CCCCOc1cc(C(=O)OCCN(CC)CC)ccc1N` [Benoxinate], the “cell-surface Lgr5 expression” value is 0.987.

Take `Cl.Cl.NCCN` [Ethylenediamine dihydrochloride]: the “cell-surface Lgr5 expression” value was 1.05.

With `COC(=O)[C@H](Cc1ccccc1)NC(=O)[C@@H](N)CC(=O)O` [Aspartame], the “cell-surface Lgr5 expression” value was 0.834.

In the case of `C[C@H](CCC(=O)O)[C@H]1CC[C@H]2[C@@H]3[C@@H](O)C[C@@H]4C[C@H](O)CC[C@]4(C)[C@H]3CC[C@]12C` [Ursodiol (Ursodeoxycholic acid)], the “cell-surface Lgr5 expression” value is 0.801.

In the case of `Nc1nc2[nH]cnc2c(=S)[nH]1` [Thioguanine (2-amino,6-mercaptopurine)], the “cell-surface Lgr5 expression” value was 0.849.

`S=c1[nH]cnc2nc[nH]c12` [6-Mercaptopurine monohydrate]: the “cell-surface Lgr5 expression” value is 1.67 (active).

Turning to `COc1ccc(CN2CCN(C(c3ccc(F)cc3)c3ccc(F)cc3)CC2)c(OC)c1OC` [Lomerizine HCl], the “cell-surface Lgr5 expression” value is 1.15.

For the molecule `O=C[O-].[Na+]` [Sodium formate], the “cell-surface Lgr5 expression” value is 0.903.

`C=N[C@@H](C(=O)N[C@@H]1C(=O)N2[C@@H]1SC(C)(C)[C@@H]2C(=O)O)c1ccccc1` [Metampicillin]: the “cell-surface Lgr5 expression” value was 0.953.

As to `N.N.O=S(=O)(O)O` [Ammonium sulfate], the “cell-surface Lgr5 expression” value was 0.987.

For the molecule `COc1ccc2cc3[n+](cc2c1OC)CCc1cc2c(cc1-3)OCO2` [Berberine], the “cell-surface Lgr5 expression” value was 1.64 (active).

For the molecule `COc1ccc2cc3[n+](cc2c1OC)CCc1cc2c(cc1-3)OCO2` [Berberine bisulfate], the “cell-surface Lgr5 expression” value is 1.47.

On to `O.O.O.O.O.O.[Cl-].[Cl-].[Sr+2]` [Strontium chloride hexahydrate], for which the “cell-surface Lgr5 expression” value was 1.29.

As for `COc1cccc2c1C(=O)c1c(O)c3c(c(O)c1C2=O)C[C@@](O)(C(=O)CO)C[C@@H]3O[C@H]1C[C@H](N)[C@H](O)[C@H](C)O1` [Doxorubicin], the “cell-surface Lgr5 expression” value is 0.634.

For `O=C(Nc1ccc(Cl)cc1)Nc1ccc(Cl)c(Cl)c1` [Trilocarban (3,4,4'-Trichlorocarbanilide, 99%)], the “cell-surface Lgr5 expression” value is 0.931.

Regarding `C=CCOc1ccccc1OCC(O)CNC(C)C` (stereo not drawn) [Oxprenolol], the “cell-surface Lgr5 expression” value was 1.42 (active).

On to `CC(C)NCC(O)COc1cccc2ccccc12` (stereo not drawn) [Propranolol], for which the “cell-surface Lgr5 expression” value was 1.07.

As for `COc1ccccc1OCC(O)CO` (stereo not drawn) [Guaifenesin], the “cell-surface Lgr5 expression” value was 1.27.

Regarding `COc1ccccc1OCC(O)CO` (stereo not drawn) [Guaifenesen (Guaiacol glyceryl ether)], the “cell-surface Lgr5 expression” value was 1.11.

Take `COC(=O)CCc1ccc(OCC(O)CNC(C)C)cc1` (stereo not drawn) [Esmolol]: the “cell-surface Lgr5 expression” value was 1.29.

As to `Nc1nc(O)c2ncn(CCC(CO)CO)c2n1` [Penciclovir], the “cell-surface Lgr5 expression” value was 0.791.

Take `CC(=O)[O-].CC(=O)[O-].[Mg+2]` [Magnesium acetate]: the “cell-surface Lgr5 expression” value was 0.917.

With `CN(C(=O)C(Cl)Cl)c1ccc(OC(=O)c2ccco2)cc1` [Diloxanide furoate], the “cell-surface Lgr5 expression” value was 1.05.

As for `CC1(C)S[C@@H]2[C@H](NC(=O)C3(N)CCCCC3)C(=O)N2[C@H]1C(=O)O` [Cyclacillin], the “cell-surface Lgr5 expression” value was 0.994.

On to `CC(=O)N(O)CCCCCNC(=O)CCC(=O)N(O)CCCCCNC(=O)CCC(=O)N(O)CCCCCN` [Deferoxamine mesylate], for which the “cell-surface Lgr5 expression” value is 0.865.

On to `CCCN(CCC)S(=O)(=O)c1ccc(C(=O)O)cc1` [Probenecid], for which the “cell-surface Lgr5 expression” value is 1.01.

In the case of `NS(=O)(=O)c1ccc(C(=O)O)cc1` [Carzenide (4-Carboxybenzenesulfonamide, 97%)], the “cell-surface Lgr5 expression” value is 1.3 (active).

On to `Nc1ccc(C(=O)O)cc1` [4-Aminobenzoic acid, sodium salt,99%], for which the “cell-surface Lgr5 expression” value was 0.905.

`Oc1c(I)cc(Cl)c2cccnc12` [Clioquinol]: the “cell-surface Lgr5 expression” value is 1.18.

Consider `CCCCCCN(C)C` [N,N-Dimethylhexylamine], for which the “cell-surface Lgr5 expression” value is 1.05.

As for `O=NN(CCCl)C(=O)NC1CCCCC1` [Lomustine], the “cell-surface Lgr5 expression” value is 1.37.

For the molecule `CCC(=O)O[C@H]1[C@H](O[C@@H]2[C@@H](C)[C@H](O[C@H]3C[C@@](C)(OC)[C@@H](O)[C@H](C)O3)[C@@H](C)C(=O)O[C@H](CC)[C@@](C)(O)[C@H](O)[C@@H](C)C(=O)[C@H](C)C[C@@]2(C)O)O[C@H](C)C[C@@H]1N(C)C` [Erythromycin estolate], the “cell-surface Lgr5 expression” value is 0.567.

On to `CCOc1ccc2nc(S(N)(=O)=O)sc2c1` [Ethoxzolamide (6-Ethoxy-2-benzothiazolesulfonamide)], for which the “cell-surface Lgr5 expression” value was 1.15.

For the molecule `CCN1CCCC1CNC(=O)c1cc(S(N)(=O)=O)ccc1OC` (racemic) [Sulpiride (+/-)-], the “cell-surface Lgr5 expression” value was 1.07.

Turning to `CCc1cc(Cl)c(OC)c(C(=O)NC[C@@H]2CCCN2CC)c1O` [Eticlopride hydrochloride (S)], the “cell-surface Lgr5 expression” value is 1.52 (active).

As to `O=C([O-])C(=O)[O-].O=C([O-])C(=O)[O-].O=C([O-])C(=O)[O-].[Ce+3].[Ce+3]` [Cerium oxalate], the “cell-surface Lgr5 expression” value was 1.08.

Turning to `COC(=O)c1ccc(O)c2nc3c(C=O)c(O)cc(O)c3nc12` [Lomofungin], the “cell-surface Lgr5 expression” value is 0.884.

On to `COc1ccnc(C[S+]([O-])c2nc3cc(OC(F)F)ccc3[nH]2)c1OC` (stereo not drawn) [Pantoprazole], for which the “cell-surface Lgr5 expression” value was 1.01.

For `OC(CCCN1CCC(O)(c2ccc(Cl)cc2)CC1)c1ccc(F)cc1` (stereo not drawn) [Haloperidol metabolite II], the “cell-surface Lgr5 expression” value is 1.18.

With `CCCCCCCCCCCCCCc1ccc(S(=O)(=O)O)cc1.OCl` [Oxychlorosene], the “cell-surface Lgr5 expression” value was 0.635.

For the molecule `C[C@H]1C[C@H]2[C@@H]3CCC4=CC(=O)C=C[C@]4(C)[C@@]3(Cl)[C@@H](O)C[C@]2(C)[C@@]1(O)C(=O)CO` [Beclomethasone], the “cell-surface Lgr5 expression” value is 1.36 (active).

Take `CC(=O)OCC(=O)[C@@]1(O)[C@@H](C)C[C@H]2[C@@H]3CCC4=CC(=O)C=C[C@]4(C)[C@@]3(F)[C@@H](O)C[C@@]21C` [Betamethasone 21-acetate]: the “cell-surface Lgr5 expression” value was 1.53 (active).

Consider `C[C@@H]1C[C@H]2[C@@H]3CCC4=CC(=O)C=C[C@]4(C)[C@@]3(F)[C@@H](O)C[C@]2(C)[C@@]1(O)C(=O)COP(=O)(O)O`, for which the “cell-surface Lgr5 expression” value was 1.26.

Regarding `CC(=O)OCC(=O)[C@@]1(O)[C@@H](C)C[C@H]2[C@@H]3CCC4=CC(=O)C=C[C@]4(C)[C@@]3(F)[C@@H](O)C[C@@]21C`, the “cell-surface Lgr5 expression” value was 1.59 (active).

Consider `C[C@@H]1C[C@H]2[C@@H]3CCC4=CC(=O)C=C[C@]4(C)[C@@]3(F)[C@@H](O)C[C@]2(C)[C@H]1C(=O)CO`, for which the “cell-surface Lgr5 expression” value is 1.41.

For `C[C@H]1C[C@H]2[C@@H]3CCC4=CC(=O)C=C[C@]4(C)[C@@]3(F)[C@@H](O)C[C@]2(C)[C@@]1(O)C(=O)CO`, the “cell-surface Lgr5 expression” value was 1.45 (active).

Turning to `C[C@H]1C[C@H]2[C@@H]3CCC4=CC(=O)C=C[C@]4(C)[C@@]3(F)[C@@H](O)C[C@]2(C)[C@@]1(O)C(=O)COP(=O)(O)O` [Betamethasone sodium phosphate], the “cell-surface Lgr5 expression” value is 1.35 (active).

For the molecule `O=P([O-])([O-])O.[K+].[K+]` [Potassium phosphate dibasic], the “cell-surface Lgr5 expression” value is 1.09.

In the case of `O.O.O.O.O.O.[Br-].[Br-].[Sr+2]` [Strontium bromide hexahydrate], the “cell-surface Lgr5 expression” value was 0.469.

For the molecule `Nc1ccc2cc3ccc(N)cc3nc2c1` [Proflavine hemisulfate salt hydrate, powder], the “cell-surface Lgr5 expression” value is 1.06.

Consider `CCCCCCCCCCCCCCCCCC(=O)[O-].CCCCCCCCCCCCCCCCCC(=O)[O-].[Zn+2]` [Zinc stearate], for which the “cell-surface Lgr5 expression” value is 0.658.
